Hits are enriched below; roughly 2.6% of the tested compounds scored in any of these assays.
Prx2 Sm inh: Schistosoma mansoni Prx2 inhibition; 65,000 tested, 0.07% active; Potency, µM; S. mansoni Prx2 activity coupled to TGR/GSH (TGR is thioredoxin glutathione reductase), NADPH fluorescence loss, qHTS
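Coupled assay in which S. mansoni TGR passes NADPH reducing equivalents via glutathione to Prx2, which reduces H2O2. Compounds were preincubated 15 min at room temperature with 25 nM TGR/50 nM Prx2 mix. Kinetic NADPH fluorescence loss (ex 365/em 450 nm) was monitored.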
Anthrax LT inh: inhibitors of anthrax lethal toxin internalization; Cells, anthrax lethal toxin internalization, FRET ratio (460/530); 70,000 tested, 0.67% active; AID 912; Potency, µM (top dose mostly 40 µM), for the others: top-dose activity change, negative = inhibition, actives largely listed as inhibitors; note: % is set by controls: 0 for no effect and ±100 for the full control effect; nearly all actives have a fitted effect of over 50% in size
AmpC inh det: blocks E. coli AmpC beta-lactamase in presence of detergent; purified AmpC, nitrocefin hydrolysis with detergent; AID 584; Potency, µM (titrated, usually from 28.7 µM), for inactives: at the highest dose activity change, negative = inhibition; 71,000 tested, 0.09% active; P00811; active = well fitted curve in the direction sought with a large enough effect; inconclusive = small, poorly fitted or top-dose-only effect; note: % is set by controls: 0 for no effect and ±100 for the full control effect
Target sequence (P00811 whole entry, looked up): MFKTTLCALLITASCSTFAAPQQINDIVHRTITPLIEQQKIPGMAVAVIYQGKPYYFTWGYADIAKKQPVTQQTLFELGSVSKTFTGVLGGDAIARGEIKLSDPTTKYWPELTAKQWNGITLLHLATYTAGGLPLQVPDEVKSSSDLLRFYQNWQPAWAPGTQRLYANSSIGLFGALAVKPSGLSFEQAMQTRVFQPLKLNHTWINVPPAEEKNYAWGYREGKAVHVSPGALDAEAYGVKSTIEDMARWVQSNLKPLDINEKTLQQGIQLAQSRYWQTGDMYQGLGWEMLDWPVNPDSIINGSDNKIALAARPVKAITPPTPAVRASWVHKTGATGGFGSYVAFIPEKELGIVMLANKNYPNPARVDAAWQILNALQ
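E. coli AmpC (5.3 nM) in 20 mM phosphate pH 7.0 with 0.01% Triton X-100, preincubated 15 min RT with compound; nitrocefin (2 uL of 800 uM stock) hydrolysis followed by 480 nm absorbance every 20 s over 4 min.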
AmpC nodet inh: AmpC beta-lactamase inhibition, detergent-free assay; P00811; AmpC nitrocefin hydrolysis, absorbance 480 nm, no detergent; Potency, µM (series often up to 28.7 µM), for the others: top-dose activity change, negative = inhibition; 71,000 tested, 1.8% active; AID 585; note: % of control where 0% means no effect
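AmpC in 20 mM phosphate buffer pH 7.0 was preincubated 15 min at room temperature with compounds. Nitrocefin (800 uM stock) was then added and hydrolysis followed at 480 nm every 20 s for 4 min.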
* hit, by the source's call; [ ] = dose if it differs, or a comment. Unless noted, calls come from the whole dose curve. Potency is the fitted concentration of half-maximal effect.

CSCC[C@@H](C(=O)Nc1ccc2c(c1)OCCO2)N1Cc2ccccc2C1=O was read as Prx2 Sm inh >57, Anthrax LT inh -7%, AmpC inh det 8% and AmpC nodet inh 4µM*[single pt active].
For c1cncc(CNCc2cccnc2)c1 the results were Prx2 Sm inh >57, Anthrax LT inh -8%[8 µM], AmpC inh det -5%[5.75 µM] and AmpC nodet inh -1%[5.75 µM].
`O=S(=O)(NCCNC/C=C\c1ccc(Br)cc1)c1cccc2cnccc12` gave Anthrax LT inh inconclusive, AmpC inh det -5% and AmpC nodet inh 20%.
`CCOC(=O)C1CCN(C(c2cc(OC)c(OC)c(OC)c2)c2sc3nc(C)nn3c2O)CC1` (stereo unspecified) gave Prx2 Sm inh >57, Anthrax LT inh 16µM*, AmpC inh det 6% and AmpC nodet inh 10%.
`CCOc1ccc(NC(=O)c2nnn(CC(=O)Nc3ccccc3OC)c2N)cc1` gave Prx2 Sm inh >57, Anthrax LT inh -2%, AmpC inh det 5% and AmpC nodet inh 12%.
Screening COc1ccc(S(=O)(=O)Cc2ccc(C(=O)NCc3ccc(F)cc3)o2)cc1 returned Prx2 Sm inh >57, Anthrax LT inh inconclusive, AmpC inh det 6% and AmpC nodet inh 4µM*[single pt active].
Screening CCN1CCN(c2ncnc3ccc(Br)cc23)CC1 returned Prx2 Sm inh >57, Anthrax LT inh -15%, AmpC inh det -4% and AmpC nodet inh -8%.
For COc1ccccc1NC(=O)N1CCN(c2ccccn2)CC1 the results were Prx2 Sm inh >57, Anthrax LT inh 6%, AmpC inh det 13% and AmpC nodet inh 4µM*[single pt active].
Screening Cn1c(C(=O)NC2CC2)cc2c(=O)n(C)c3ccccc3c21 returned Prx2 Sm inh >57, Anthrax LT inh 3%, AmpC inh det 9% and AmpC nodet inh 4µM*[single pt active].
Screening c1ccc([C@H](c2cccc3c2ccc2ccccc23)[C@H](c2ccccc2)c2cccc3c2ccc2ccccc23)cc1 returned Prx2 Sm inh >57, Anthrax LT inh 3%[8 µM], AmpC inh det -2%[5.75 µM] and AmpC nodet inh -14%[5.75 µM].
CC(C)CCNC(=O)Cn1c(NCCC(C)C)nc2c1c(=O)n(C)c(=O)n2C was read as Prx2 Sm inh >57, Anthrax LT inh -2%, AmpC inh det 14% and AmpC nodet inh 2.5µM*[single pt active].
`O=C(Nc1cnc2ccccc2c1)c1cccnc1` gave Prx2 Sm inh >57, Anthrax LT inh -6%, AmpC inh det 10% and AmpC nodet inh 4µM*[single pt active].
For COc1ccc(S(=O)(=O)Cc2ccc(C(=O)N3CCCC3)o2)cc1 the results were Prx2 Sm inh >57, Anthrax LT inh 0%, AmpC inh det 9% and AmpC nodet inh 3.2µM*[single pt active].
Screening O=C(c1ccc(COc2ccc(Cl)cc2)o1)N1CCN(Cc2ccc3c(c2)OCO3)CC1 returned Anthrax LT inh -22%, AmpC inh det -6% and AmpC nodet inh 91%.
Screening CCc1ccccc1N1CC23C=CC(O2)C(C(=O)OCC(C)C)C3C1=O (stereo unspecified) returned Prx2 Sm inh >57, Anthrax LT inh 9%, AmpC inh det 8% and AmpC nodet inh 41%.
Screening COc1cccc(-n2c(Cc3cc(=O)[nH]c(=O)[nH]3)nnc2SCC(=O)N2CCCC2)c1 returned Prx2 Sm inh >57, Anthrax LT inh 1%, AmpC inh det 17% and AmpC nodet inh -8%.
`CCOC(=O)C1CCCN(C(=O)c2ccc(CS(=O)(=O)Cc3ccccc3C)o2)C1` (stereo unspecified) gave Prx2 Sm inh >57, Anthrax LT inh inconclusive, AmpC inh det -2% and AmpC nodet inh 53%.
`Cc1ccc2c(CC(=O)Nc3sccc3C(N)=O)coc2c1` gave Prx2 Sm inh >57, Anthrax LT inh -12%, AmpC inh det -2% and AmpC nodet inh 13µM*[single pt active].
COc1ccccc1CN1CC[C@@]2(CCCN(C(=O)c3cccc(F)c3)C2)C1 was read as Prx2 Sm inh >57, Anthrax LT inh -2%, AmpC inh det 2% and AmpC nodet inh 10%.
For COc1ccccc1N1CSC2=C(C#N)C(c3ccc(SC)cc3)CC(=O)N2C1 (stereo unspecified) the results were Prx2 Sm inh >57, Anthrax LT inh inconclusive, AmpC inh det 11% and AmpC nodet inh 2.5µM*.
Screening O=C(O)/C(=C\c1ccncc1)c1cccc2ccccc12 returned Prx2 Sm inh >57, Anthrax LT inh 3%[8 µM], AmpC inh det -7%[5.75 µM] and AmpC nodet inh 0%[5.75 µM].
Screening Cc1ccc(C)c2[nH]c(=O)c(CN(CCN3CCCC3)C(=O)Nc3cccc(Cl)c3)cc12 returned Prx2 Sm inh >57, Anthrax LT inh 7.9µM*, AmpC inh det -3% and AmpC nodet inh 98%.
`COc1ccc(NC(=O)N2CC[C@@]3(CCCN(C(=O)c4ccco4)C3)C2)cc1` gave Prx2 Sm inh >57, Anthrax LT inh inconclusive, AmpC inh det -2% and AmpC nodet inh 9%.
Screening Cc1ccc(NC(=O)C2CCCN2S(=O)(=O)c2ccc3c(c2)CCC(=O)N3)cc1Cl (stereo unspecified) returned Prx2 Sm inh >57, Anthrax LT inh -10%, AmpC inh det 12% and AmpC nodet inh 4µM*[single pt active].
For O=C(Cn1cnnn1)OCC(=O)c1ccc(Cl)s1 the results were Prx2 Sm inh >57, Anthrax LT inh -6%, AmpC inh det 8% and AmpC nodet inh 13µM*.
For CN1CCC[C@@H]1c1cccnc1.O=C(O)c1ccccc1O.O=C([OH2+])c1ccccc1O.O=C([OH2+])c1ccccc1O.[Mn] the results were Prx2 Sm inh >57, Anthrax LT inh inconclusive, AmpC inh det -1%[5.75 µM] and AmpC nodet inh -12%[5.75 µM].
CCOC(=O)CNC(=O)C(Cc1ccccc1)NS(=O)(=O)c1ccc2c(c1)CCC(=O)N2 (stereo unspecified) was read as Prx2 Sm inh >57, Anthrax LT inh 12%, AmpC inh det 13% and AmpC nodet inh 10%.
`CCNc1ncc2nc(-c3ccccc3)c(=O)n(C[C@H]3CCCO3)c2n1` gave Prx2 Sm inh >57, Anthrax LT inh inconclusive, AmpC inh det 1% and AmpC nodet inh 14%.
N[C@@H](CNO)C(=O)O was read as Prx2 Sm inh >57, Anthrax LT inh -7%[8 µM], AmpC inh det -2%[5.75 µM] and AmpC nodet inh 0%[5.75 µM].
`O=C(Nc1ccc(N2CCN(C(=O)c3ccco3)CC2)c(Cl)c1)c1cc2ccccc2o1` gave Prx2 Sm inh >57, Anthrax LT inh inconclusive, AmpC inh det -4% and AmpC nodet inh 18%.
`CCN(CC)c1ccc(NC(=O)CC2Oc3ccccc3NC2=O)c(C)c1` (stereo unspecified) gave Prx2 Sm inh >57, Anthrax LT inh inconclusive, AmpC inh det 11% and AmpC nodet inh 4µM*[single pt active].
CCN1CCN(C(=O)c2cc3c(-c4ccc(Cl)cc4)nn(C)c3s2)CC1 was read as Prx2 Sm inh >57, Anthrax LT inh 5%, AmpC inh det 9% and AmpC nodet inh 155%.

High-throughput results: PubChem BioAssay, National Center for Advancing Translational Sciences (NCATS)
